# Source: PubChem BioAssay (NCATS)
# Inconclusive results are not listed. Unmarked numbers belong to inactive results. Activity calls are given as the source filed them. Calls follow the shape of the dose curve; as a rule, active = well fitted curve in the direction sought with a large enough effect in the signal ratio; inconclusive = small, poorly fitted or top-dose-only effect, or a change in a side signal; inactive = no such curve, though single readings can be large or run the other way; the % refers to the signal ratio.
# Target: Tumor necrosis factor (Homo sapiens) (UniProt P01375)
# Sequence (P01375 whole entry, looked up): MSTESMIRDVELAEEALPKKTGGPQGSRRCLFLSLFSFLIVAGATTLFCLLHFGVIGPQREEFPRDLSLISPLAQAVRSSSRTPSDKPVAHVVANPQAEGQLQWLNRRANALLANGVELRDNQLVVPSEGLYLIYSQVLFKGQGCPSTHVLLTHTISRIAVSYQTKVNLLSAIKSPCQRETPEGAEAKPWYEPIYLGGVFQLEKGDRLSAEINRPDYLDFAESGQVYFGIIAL
# Test: qHTS assay to identify small molecules that stimulate Tumor Necrosis Factor-alpha (TNF-alpha) secretion (AID 651757); as to activation (TNF-alpha secretion): 0% is about no effect
# Conditions: Human cells, HTRF 665/615 ratio; series mostly up to 92.2 µM; activation (TNF-alpha secretion): at the top concentration
# Description: National Center for Advancing Translational Sciences [NCATS]
# NIH Chemical Genomics Center [NCGC]
# National Institutes of Environmental Health Sciences [NIEHS]
# National Toxicology Program [NTP]
# Tumor Necrosis Factor-alpha (TNF-alpha), a secreted cytokine, plays an important role in inflammatory diseases and immune disorders. TNF-alpha, a 17 kDa cytokine, is mainly secreted by activated macrophages and monocytes in response to several inflammatory and immunological stimuli. To study the effect of environmental chemicals on TNF-alpha secretion, a homogeneous TNF-alpha assay was developed using Time Resolved fluorescence (HTRF) technology based on Time Resolved Fluorescent Resonance Energy Transfer (TR-FRET) (Leister et al., Current Chemical Genomics, 5:21-29, 2011). This assay allows measuring TNF-alpha secreted from the cells in a 1536-well plate format.
# THP-1 cells were dispensed at 3000 cells/5ul/well in 1536-well white solid plates. After addition of 23 nl of compound, positive controls and DMSO only, the assay plates were incubated at 37 C for 17 hrs, followed by addition of 5 uLof mixture of cryptate labeled and XL665 labeled anti-TNF-alpha antibodies. After the assay plates were incubated at room temperature for 3 hr, the plates were measured by an EnVision plate reader.
# Potency is read from the fitted curve at half-maximal effect.
Compound,activation (TNF-alpha secretion) [%],Potency
C=CC(=O)CC,0.0341,–
Cc1cc(=O)oc2cc(O)cc(O)c12,–,7.5 µM (active)
O=[N+]([O-])c1ccccc1Nc1ccccc1,-0.435,–
Cc1ccc2ccc3cccc4ccc1c2c34,2.56,–
c1ccc(SCCSc2ccccc2)cc1,0.661,–
C=C(C#N)C(=O)OCC,-1.01,–
CC(C)OCC1CO1 (stereo not given),0.286,–
CCCCCCCC/C=C\CCCCCCCC(=O)N(CCO)CCO,0.212,–
NC(=O)Nc1nc2ccccc2[nH]1,-0.249,–
O=C=Nc1ccc(Cl)c(Cl)c1,0.179,–
c1ccc(Nc2cccc3ccccc23)cc1,1.79,–
CCOC(=O)C1OC1c1ccccc1 (stereo not given),-0.169,–
c1ccc2c(c1)ccc1ccccc12,-0.233,–
C=CC1CO1 (stereo not given),0.424,–
C[C@@H]1CC2(OC(O)[C@]3(C)O[C@H]23)O[C@H]2C[C@@]3(C)[C@@H]4CC[C@H]5C(C)(C)C(O[C@@H]6OC[C@@H](O)[C@H](O)[C@H]6O)CC[C@@]56C[C@@]46CC[C@]3(C)[C@@H]12 (stereo not given in full),-0.246,–
O=CC(=O)c1ccccc1,0.534,–
Cc1c2ccccc2c(C)c2c1ccc1ccccc12,1.99,–
Clc1nc2ccccc2nc1Cl,1.57,–
Nc1cnn([C@@H]2O[C@H](CO)[C@@H](O)[C@H]2O)c(=O)n1,1.01,–
Brc1cc(Oc2cc(Br)c(Br)c(Br)c2Br)c(Br)c(Br)c1Br,1.63,–

Compound,activation (TNF-alpha secretion) [%],Potency
Oc1c(Cl)cc(Cl)c(Cl)c1Cl,1.74,–
C1CCCNCC1,0.718,–
CC(=O)c1ccc(Cl)c(Cl)c1Cl,0.287,–
CCc1ccc(C(c2ccc(CC)cc2)C(Cl)Cl)cc1,0.331,–
Cc1cc2nc(N)sc2cc1C,1.1,–
S=C(NC1CCCCC1)NC1CCCCC1,-0.0166,–
Cc1ccccc1OCC1CO1 (stereo not given),0.0586,–
C=CC(=O)OCCCCCCOC(=O)C=C,0.562,–
O=C(O)c1cc(N=Nc2ccc([N+](=O)[O-])cc2)ccc1O,-0.0928,–
Cc1ccc(N)cc1[N+](=O)[O-],-0.22,–
C/C=C1/C(=O)C[C@H]2[C@@H]3CCC4=CC(=O)CC[C@]4(C)[C@H]3CC[C@]12C,0.0053,–
c1ccc(COCc2ccccc2)cc1,-0.596,–
CCCCCCCCOc1ccc(C(=O)O)cc1,0.166,–
COc1ccc(C(=O)Nc2ccccc2)cc1[N+](=O)[O-],0.146,–
C/C=C/C=C/C=O,1.32,–
Cc1ccc(C(=O)O)cc1[N+](=O)[O-],0.807,–
CCCCC(CC)COC(=O)COc1ccc(Cl)cc1Cl (stereo not given),0.302,–
CCNC(=S)NCC,0.312,–
CC(=O)OCc1ccc2c(c1)OCO2,-0.129,–
CC1=C(/C=C/C(C)=C/C=C/C(C)=C/C=O)C(C)(C)CCC1,-0.696,–
